About 3,700 (7%) of roughly 53,000 sequences were called active. Only a selection was taken, and actives are over-represented in it overall. A number with no mark means an inactive call.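 Rule for the calls: active = gene knockdowns whose robust z-score for IL-1 alpha signal is at least 2 or at most -2, so actives lie on both sides; inactive = the rest.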
Test: Components of the Cytosolic LPS Sensing Pathway: Gene Identification via Genome-wide siRNA Screen;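 note: robust z of the log signal after scaling to non-targeting control siRNA wells of the plate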
Conditions: RAW264.7 macrophages, IL-1a HTRF, actives lie on both sides, screened at 100 nM (by protocol), cells primed 5 h with Pam3CSK4 first
In short: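 Three distinct siRNAs per gene were tested singly at 100 nM in RAW264.7 macrophages. Following Pam3CSK4 priming and 24 hour LipidA transfection, IL-1a secretion was read by HTRF.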

Sequence | z-score
CGGUUAGAUGAGCUUGAGATT against Smad2 | -0.725
GCAGGAAUUCUUGAAUUAUTT against Ly75 | 2.66 (active)
GGACAUUGACGCAUAGGGATT against Arsa | -0.232
GCUGAAGUCUCUUCAAUGCTT against Trappc6b | -0.71
GGAUUAUGAUCCAGAAUUCTT against Omd | 2.96 (active)
GCGAUUUGUGGUUCUCAUATT against Rnf103 | -0.559
GCCAUGUUAAAUUCUCUACTT against Poln | 0.575
GCUCCUUUAGUCCUCACCATT against Mrpl10 | -2.15 (active)
GGACCACUCUGAAUAAGACTT against Ttc12 | -1.3
CGAACACUAAGCUUUGAUATT against Rab11fip2 | -0.493
AGUUAGCCUUGAGGAGAAUTT against Olfr1512 | 0.503
GCAAAUAAUGAGGUCCAGATT against Rbms2 | -0.377
GGGACCAGAUAGAAAUUAUTT against Arhgef25 | 0.414
GCGGAACCUAUAUAGGAAUTT against Zfp74 | -0.292
GCGGUUUCUUACCAAUAACTT against Cyp1a2 | 0.984
CCCUUGAACAUUCUACUCUTT against 1700012A03Rik | -0.955
GGCCAACUCACCUUUCUAGTT against D630023F18Rik | 1.84
GGUCUCAAGUUUUACAUUCTT against Prss35 | 2.2 (active)
GAGAAACAACAAUUUGGGATT against Gm20815 | 2.07 (active)
GGGUUCUAGGUUGUUUAUGTT against C2cd4c | -1.74
GGUUUUCUACAGGAGAGACTT against 9430015G10Rik | 1.33
GGCUACGUGAAGGAACAGUTT against Rps10 | 0.397

Sequence | z-score
UGGUGAAUACCAGUCUAAUTT against Tnfrsf23 | 0.0551
GGCAACCAUUAAAUGUUUATT against Trim59 | -0.54
GGAACUGUCACAACUGCUATT against Acat3 | 3.22 (active)
GGACAGAUUUUCACCAUUCTT against Slc1a4 | -0.593
GGAUGUCCUGAAAGAAAAATT against H2-M9 | 0.633
GGAUGUUAUUCGCCACGCGTT against Zfp335 | -0.134
GGCCCUAAUAGCAACAGGATT against Ubqln2 | -1.31
CCAUCACGAGUGAAUUCGATT against Olfr945 | -2.13 (active)
GCUCUUACAUAGAACUUUGTT against Tpbg | -0.218
GGGCAAAUAGUCAAUGACCTT against Ces1e | 0.661
GGCCAGAAGAUUCCUAAAGTT against Gulp1 | 3.38 (active)
GGUGUCCCUUAAUGUGUCCTT against Heg1 | 0.671
CCAUUGAAAAACUGGACAGTT against Olfr1463 | 3.26 (active)
GGCAUAUGCACUUUAUUUCTT against Cep97 | -0.339
GGUUCCUUAAUUUAUUGCCTT against Fbxl22 | 2.31 (active)
GCUGAAGGAUCCCAUUAGATT against Cbx2 | -1.68
GGAUGUGCUCUGUGAAUGCTT against Pgf | 0.533
GGACAGAAAGGUACCCUUATT against Slc30a5 | 0.461
GCCACGUUCCCUUGAUCAUTT against Mx2 | 1.4
GCACAAGCGUGGAACACAUTT against Dctn2 | 0.702
CUAUCAAGGGCAGUCAACUTT against Olfr1208 | -2.38 (active)
CCUGGUCAAUCGAUUCAUATT against 5330416C01Rik | -0.12

Sequence | z-score
GCUUAGUCGGGAGAACUUUTT against Skp2 | 0.81
GCCAUAUCAACUAGUGCAGTT against Siglech | 2.36 (active)
CCCGAAUUGACAACAUCGUTT against Olfr855 | 0.566
GCCUAUUCUAUCGAUAACCTT against Cdh23 | 0.801
GGAUACAAUCAUCGCCAUCTT against Olfr101 | 1.3
GGAUAUACAUGGUCUGUUUTT against Naip5 | 0.318
GGAAAGAAAAAUGAAGCUUTT against Tmem167b | -0.548
CCAAUCUGAAGUGCUACUATT against Trim42 | 0.368
GGACAAGUUGUUGGACUACTT against Hltf | -1.02
UAUUAAACUCUUGAGACCGTT against Oxa1l | -0.571
CCCUAUUUGACAAAUUCCUTT against Cdo1 | 0.245
GGUUCAGACAAGCAUCUAGTT against Sbp | -1.04
CCAAGGUAUGAAGAUAUUUTT against Rfpl4 | 0.575
GGAGAGUGUGUUUUCAGGCTT against Bop1 | 3.08 (active)
GGUUCACAGUAACCAUUGGTT against Zc3h18 | -2.45 (active)
GGAAGCUUUGGGAAACAGUTT against Bmp2 | -0.226
GCAUCCUGAGCAGUGAUAUTT against Taar7b | -1.75
GGUCAUCCUUCUAUUCUCUTT against Olfr648 | -2.01 (active)
GGGUGAAUUUUGUUUUUGUTT against Kcnj14 | 3.05 (active)
CCCUGCUAAAAUCGACCUGTT against Plekha8 | -0.912
UCCUUGCUGUCCUAACCAUTT against Gpr119 | 1.64
GGACAUCAAUUCAACAGUUTT against Lifr | -0.361

Sequence | z-score
GCAAAAACCUAUAGGAAAATT against Srpk2 | 2.27 (active)
CCAUACACAUGUAAUUCUCTT against Zmat3 | -0.159
GGACAUGAAAGUUGACCUGTT against Mrps31 | 0.465
CUGUUACCUAUCCCUCAUCTT against Sstr3 | -0.663
CGUUUGACACUUUUGCCUUTT against Mid1 | 1.09
GGUUCUAUGUUGACAAUCATT against Osgin2 | 0.621
CCCACCUUAUGGGACAAAATT against Hlf | 2.05 (active)
CCCUUUAUUAUUCCACUGUTT against Olfr530 | -1.12
GGAACAUUGGCAUCACGACTT against Acy1 | 0.901
GGAGUAUCGUAAUGCGGACTT against C4b | 0.598
GGGUUCAGAGGUCAUCAACTT against Lin37 | -1.95
GGGUCCAAUAAACAUGUCUTT against B3galt4 | 0.234
GGCAAAAUCCCAUACGAAATT against Itk | 0.0298
CCAUGGAAUCUCCUAUACCTT against C4bp | -0.679
GGCCAUCUAAAAAUAGUAATT against Ccdc171 | 0.707
GGCCAUUGUUACUGGAAAATT against Elmo2 | -0.353
GCAGGUCCUGACCUAUGUGTT against Cyp27b1 | -0.556
GGUUCCAAGUCAAAGAGUUTT against Foxl1 | -0.47
GGACCAUCAGAGGAGAACUTT against Cuedc2 | -2.09 (active)
GGAAACCUCCGAAAGGCAUTT against Rcor1 | -0.0503
GGCAAGGAUGAUGUCUUCGTT against Upk1a | -1.33
GGAAAGAUGUGGUCCAGCUTT against Sirt3 | 0.373

Sequence | z-score
GGUGCACAGAUGUCUUACCTT against Sec24d | -0.945
GGAAGGUGAUGAAGGAUCGTT against Fam118a | 0.0491
GGCUUAAGGCUAAUGGUCUTT against Fxyd5 | -0.778
GGCUUAUCAUAUGAAGACATT against Aplp2 | 2.33 (active)
GGGUGUUUGGUUGUGAUCUTT against Arhgap33 | -2.07 (active)
GGCCAUCACUAAAUAAUGGTT against Ctdspl2 | -0.123
GCCUAGAAAGUCUGAAUAATT against Ifng | 0.203
CGGUGAUGGUUCAUUUGCATT against Zmiz2 | 1.36
GGAUAGCAUGCUUCCUGAGTT against Rhbdf2 | -2.19 (active)
GGUGAAGAAGAGUCUCAAATT against Mrnip | 1.6
GGGAGCUAGCAAAAUCGGATT against Eif4g3 | 0.714
GGCAUCCAUCAACAACAGGTT against Ahsa1 | -0.925
AACUCCCUCCCUGUUGUAGTT against A4galt | -0.361
GGAAAGACCAUUCUGUAUUTT against Vps37d | -1.54
GGAGAUUGAACAGUCAAACTT against Pex5 | 3.01 (active)
CCUUGGAAUGCAUAGCCAATT against Sdk1 | 0.285
GCUUGGUAGAGAUGUUAAATT against Ryr3 | -0.119
GGAGCAACACUUGCGUACUTT against Ccnq | 1.32
GGAAGGUUGUAAGUUUAAATT against Krtap14 | 2.12 (active)
GGAUGCGCUGAUAUCAGUATT against Olfr370 | 1.3

Reference: PubChem BioAssay AID1508600 (Functional Genomics Laboratory (NCATS/FGL), 2020)
